# Laboratory results reported in the supplement of paper PMC4723716.
# ± gives the uncertainty stated by the source. In all, about 9,900 compounds were measured (“viability index relative to DMSO control”: median about 1, lowest 2% from about 0.85 on). The list comes from a sample in which the lowest values are over-represented; it also holds similar structures and randomly drawn compounds.
# System: Plasmodium falciparum NF54 stage V gametocytes
# Assay: viability index relative to DMSO control (fraction); higher = less gametocyte killing
# Conditions: 2.5 µM, incubation time: 72 h
# Procedure, shortened: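 P. falciparum NF54 stage V gametocytes in serum-free screening medium (0.75% gametocytemia, 1.25% hematocrit, 10 µl) were incubated with compound at 2.5 µM in 1,536-well plates for 72 hr at 37°C under low oxygen. Then 3 µl of 2.5 µM MitoTracker Red CMXRos plus 0.13% saponin was added for one to two hours. One field per well was imaged, 20–70 µm2 red particles were counted, and the viability index was the count divided by the plate mean of DMSO wells.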
# [1] = library set: Broad Institute DOS
# [2] = library set: Broad Institute Blood Stage
Structure (SMILES),viability index [1],viability index [2]
C[C@H](CO)N1C[C@H](C)[C@@H](CN(C)C(=O)Nc2ccc3c(c2)OCO3)Oc2ccc(NC(=O)Nc3ccc(C(F)(F)F)cc3)cc2CC1=O,,0.755 ± 0.061
CCc1nc(N2[C@@H](C#N)[C@@H](c3ccccc3-c3ccccc3C)[C@@H]2CO)sc1C,1.08 ± 0.12,
Cc1noc(C)c1NC(=O)N1C[C@@H](O)COC[C@H]2O[C@@H](CC(=O)N[C@@H]3CCN(Cc4ccccc4)C3)CC[C@@H]21,0.994 ± 0.052,
Cc1ccc(CN2CC(=O)N3[C@H](CO)[C@@H](c4ccc(-c5ccccc5F)cc4)[C@H]3C2)cc1,1.05 ± 0.062,
COc1ccc(S(=O)(=O)N(C)C[C@@H]2OCCCC[C@H](C)Oc3ccc(NC(=O)Cc4ccccc4)cc3C(=O)N([C@@H](C)CO)C[C@H]2C)cc1,0.911 ± 0.17,
O=C(C[C@H]1CC[C@H](NC(=O)C2CC2)[C@@H](CO)O1)Nc1ccccc1,0.981 ± 0.031,
C[C@H]1CN([C@@H](C)CO)S(=O)(=O)c2ccc(C#Cc3cccc(F)c3)cc2O[C@H]1CN(C)S(=O)(=O)c1cn(C)cn1,1.04 ± 0.054,
C[C@@H]1CN([C@H](C)CO)S(=O)(=O)c2ccc(C#Cc3cccc(F)c3)cc2O[C@@H]1CN(C)S(=O)(=O)c1cn(C)cn1,1.01 ± 0.055,
COc1ccccc1C#Cc1ccc([C@@H]2[C@@H](CO)N3CCCCN(CCC(F)(F)F)C[C@H]23)cc1,,0.759 ± 0.06
Cc1noc(C)c1S(=O)(=O)N(C)C[C@@H]1OCCCC[C@H](C)Oc2ccc(NC(=O)CCC(F)(F)F)cc2C(=O)N([C@@H](C)CO)C[C@H]1C,1.03 ± 0.09,
Cc1ccc(S(=O)(=O)N(C)C[C@@H]2Oc3c(NS(C)(=O)=O)cccc3C(=O)N([C@H](C)CO)C[C@@H]2C)cc1,0.939 ± 0.13,
CCc1cnc(N2[C@H](C#N)[C@H](c3ccc(C#Cc4ccccc4F)cc3)[C@H]2CO)s1,0.8872 ± 0.0045,
C[C@H]1CN([C@@H](C)CO)C(=O)c2ccccc2-c2ccccc2CO[C@@H]1CN(C)Cc1ccccc1C(F)(F)F,0.843 ± 0.028,
CC(C)(C)S(=O)N1Cc2cc(C(=O)NCc3ccc4c(c3)OCO4)nc(-c3cccc(-c4cccc(F)c4)c3)c2[C@@H]1CCO (stereo partly drawn),1.04 ± 0.015,
COC(=O)c1ccc(CN2CC(=O)N3[C@H](CO)[C@@H](c4ccc(-c5cccnc5)cc4)[C@H]3C2)cc1,0.986 ± 0.01,
C[C@H](CO)N1C[C@H](C)[C@@H](CN(C)C(=O)Nc2ccc(C(F)(F)F)cc2)Oc2c(NC(=O)c3ccc(-c4nccs4)cc3)cccc2C1=O,0.953 ± 0.018,
C[C@@H]1CCCCO[C@H](CN(C)Cc2ccc(Cl)c(Cl)c2)[C@@H](C)CN([C@H](C)CO)C(=O)c2cc(NC(=O)c3ccncc3)ccc2O1,1.05 ± 0.047,
COc1ccc(CN2C[C@]3(CN(C3)S(=O)(=O)c3ccc(C)cc3)c3c([nH]c4cc(OC)ccc34)[C@H]2CO)cc1,0.793 ± 0.014,
Cc1ccc(S(=O)(=O)Nc2ccc3c(c2)CC(=O)N([C@H](C)CO)C[C@@H](C)[C@@H](CN(C)S(=O)(=O)c2ccccc2)O3)cc1,0.949 ± 0.021,
COc1ccccc1-c1ccc2c(c1)[C@@H]1[C@@H](CCN1C(=O)C1CCC1)[C@H](CO)N2,0.655 ± 0.025,
CN(C)C(=O)C[C@@H]1C=C[C@H](NC(=O)c2ccc(F)cc2)[C@@H](CO)O1,1.11 ± 0.097,

Structure (SMILES),viability index [1],viability index [2]
O=C(C[C@H]1C[C@@H]2c3cc(NC(=O)Nc4ccccc4)ccc3O[C@@H]2[C@H](CO)O1)NCc1ccccc1,1.06 ± 0.03,
Cc1noc(C)c1NC(=O)N(C)C[C@@H]1OCc2ccccc2-c2c(n(C)c3ccccc23)C(=O)N([C@@H](C)CO)C[C@H]1C,1.02 ± 0.1,
C[C@H](CO)N1C[C@H](C)[C@@H](CN(C)S(=O)(=O)c2ccc(Cl)cc2)OCCCC[C@H](C)Oc2ccc(NC(=O)Nc3ccc(C(F)(F)F)cc3)cc2C1=O,1.1 ± 0.11,
CC(C)C#Cc1ccc([C@H]2[C@H](CO)N3C(=O)CN(C(=O)Cc4ccccc4)C[C@@H]23)cc1,1.08 ± 0.08,
CCS(=O)(=O)Nc1ccc2c(c1)C(=O)N(C)[C@@H]1CC[C@H](CC(=O)NCc3ccc(OC)cc3)O[C@H]1CO2,1.01 ± 0.078,
CS(=O)(=O)N1C[C@@H]2N[C@H](C1)[C@@H]2c1ccc(-c2ccccc2)cc1,0.706 ± 0.03,
COc1ccc(cc1)S(=O)(=O)N1C[C@@]2(C1)CN([C@@H](CO)c1c2c2ccc(OC)cc2n1C)C(=O)CN(C)C,0.95 ± 0.059,
Cc1noc(C)c1S(=O)(=O)N(C)C[C@@H]1Oc2c(NC(=O)c3ccc(-c4nccs4)cc3)cccc2C(=O)N([C@@H](C)CO)C[C@@H]1C,0.955 ± 0.036,
CO[C@@H]1CN(C)C(=O)c2cc(NC(=O)Nc3cccc(Cl)c3)ccc2OC[C@@H](C)N(C(=O)Nc2c(C)noc2C)C[C@H]1C,1.052 ± 0.0092,
COc1ccc2c3c([C@@H](CO)N(C[C@]33CCN(CC3)S(C)(=O)=O)C(=O)CN(C)C)n(C)c2c1,0.956 ± 0.029,
O=C(c1cccc(F)c1)N1CC(=O)N2[C@H](C1)[C@@H](c1ccc(-c3cccnc3)cc1)[C@@H]2CO,,0.817 ± 0.042
CC(C)NC(=O)Nc1cccc2c1O[C@H](CN(C)C(=O)Nc1ccccc1)[C@H](C)CN([C@@H](C)CO)C2=O,0.692 ± 0.19,
C/C=C/c1ccc2c(c1)O[C@H](CN(C)C(=O)Nc1ccc(OC)cc1)[C@H](C)CN([C@H](C)CO)S2(=O)=O,1.056 ± 0.0059,
OC[C@@H]1[C@H](c2ccc(-c3cccnc3)cc2)[C@@H]2CN(Cc3ccccn3)CCCCN12,1.04 ± 0.06,
O=C(c1cnccn1)N1CC(=O)N2[C@@H](CO)[C@@H](c3ccc(-c4cccc(F)c4)cc3)[C@@H]2C1,1.02 ± 0.058,
CCCC#Cc1ccc2c(c1)O[C@@H](CN(C)Cc1ccccn1)[C@@H](C)CN([C@@H](C)CO)S2(=O)=O,0.884 ± 0.045,
COc1ccc(S(=O)(=O)N(C)C[C@@H]2Oc3c(NC(=O)c4nc5ccccc5s4)cccc3C(=O)N([C@@H](C)CO)C[C@H]2C)cc1,0.979 ± 0.043,
C[C@@H]1CN([C@@H](C)CO)C(=O)c2c(c3ccccc3n2C)-c2ccccc2CO[C@H]1CN(C)S(=O)(=O)c1ccc([N+](=O)[O-])cc1,0.93 ± 0.086,
O=C(CC1CC1)N1CC[C@@H]2[C@H]1c1cc(-c3ccc(F)cc3)ccc1N[C@@H]2CO,1.046 ± 0.009,
O=C(C[C@H]1C=C[C@@H](NC(=O)c2ccncc2)[C@H](CO)O1)NCC1CC1,1.029 ± 0.0019,
COc1ccc2c3c([C@@H](CO)N(Cc4ccccc4Cl)C[C@]33CCN(CC3)C(=O)CC3CC3)n(C)c2c1,0.939 ± 0.025,
